Rows were chosen to be rich in hits. Some 19% of all compounds tested hit in one or more screens of this group.
HT1080-NT tox: kills 2HG-producing HT-1080-NT fibrosarcoma cells | HT-1080-NT fibrosarcoma viability, CellTiter-Glo ATP luminescence, 48 h | Potency, µM (titrated, usually from 46.1 µM), usual class: cytotoxic | 360,000 compounds, 1.6% hits;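 also: NT is the 2HG producing partner of a matched IDH1 knockdown line; nearly all actives have a fitted effect of over 55% in size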
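Viability by CellTiter-Glo luminescence after 48 h compound exposure at 37C of HT-1080-NT cells (750/well, RPMI, 5% FBS). % activity scaled between DMSO wells and medium-only wells, then curve-fitted and categorized by curve class.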
DT40 TDP1 no CPT: qHTS for Inhibitors of human tyrosyl-DNA phosphodiesterase 1 (TDP1): qHTS in cells in absence of CPT. Potency, µM (highest dose often 46.2 µM), actives largely listed as inhibitors. 420,000 compounds, 15% hits. DT40 Tdp1-/- hTDP1 cells, no CPT, ATP luminescence, 48 h; also: nearly all actives have a fitted effect of over 55% in size
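No-CPT arm: Tdp1-/-;hTDP1 DT40 cells (400/well) plus compounds, incubated ≥48 hr at 37 °C. Readout CellTiter-Glo luminescence.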
IL1B secr inh: blocks inflammasome-driven IL-1 beta release; AID 743279; 360,000 compounds, 4.7% hits; activity change, % at 57.5 µM; THP-1 LPS/ATP IL-1B secretion, AlphaLISA, 16 h; stronger effect = lower value; in the data active = activity change below about -50%; inconclusive = mostly about -30% to -49%
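Secreted IL-1B measured by AlphaLISA bead assay after 16 h compound exposure of THP-1 cells; compounds (final up to 57.5 uM) added 1 h before LPS (250 ng/mL) and ATP (1.25 mM) stimulation; lower signal means less secretion.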
HT1080 IDH1KD tx: kills HT-1080 cells with IDH1 knockdown | HT-1080 IDH1 knockdown viability, ATP luminescence, 48 h | Potency, µM (series often up to 46.1 µM), actives largely listed as cytotoxic | 360,000 compounds, 2% hits
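Using the IDH1-knockdown HT-1080 line run in the same batch and compound series as the NT line, viability after 48 h at 37 °C was determined by CellTiter-Glo luminescence and expressed as % activity.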
DT40 TDP1 CPT: DT40-hTDP1 cell growth loss with CPT; chicken DT40 Tdp1-/-;hTDP1 cells + 20 nM CPT, ATP luminescence, 48 h; Potency, µM (highest dose often 46.2 µM), usual class: inhibitors; 420,000 compounds, 12% hits; AID 686979; also: nearly all actives have a fitted effect of over 55% in size
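Chicken DT40 Tdp1-/- cells stably complemented with human TDP1 were seeded at 400 cells/well in medium containing 20 nM camptothecin, exposed to pin-transferred compounds, and grown at 37 °C for at least 48 hr. Viability was read as ATP luminescence.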
Hits are given with their value; n = inactive; u = inconclusive; x = no result shown; [ ] = another dose, or the depositor's remark. Unless noted, calls follow the shape of the dose curve; as a rule, active = well fitted curve in the direction sought with a large enough effect; inconclusive = small, poorly fitted or top-dose-only effect, or another doubt; inactive = no such curve, though single readings can be large; an effect the other way counts as inactive or inconclusive.

SMILES	HT1080-NT tox	DT40 TDP1 no CPT	IL1B secr inh	HT1080 IDH1KD tx	DT40 TDP1 CPT
CS(=O)(=O)c1ccc(Cl)c(NC(=O)c2ccc3ccccc3c2)c1	n	n	n	n	n
Fc1ccc(CNc2nc3c(-c4ccc(F)cc4)nnn3c3ccccc23)cc1	x	n	x	x	n
Cc1ccc(S(=O)(=O)Nc2cccc(-c3cn4ccsc4n3)c2)cc1	u	21µM	n	u	u
COc1ccc(/C=N\Nc2ccccn2)c(OC)c1	n	n	n	n	n
CNc1snc(C)c1C(=O)OCC(=O)N(C)c1ccccc1	n	u	n	n	n
Cc1noc(/C=C/c2nn(C)cc2Cl)c1[N+](=O)[O-]	n	11.6µM	-78.3	u	20.6µM
COc1cccc(C2CC(=O)N(c3ccc(F)cc3)C3=C2C(=O)OC3)c1OC (stereo not drawn)	x	n	x	x	n
COC(=O)C1=C(C(=O)OC)[C@@H]2N(Cc3ccccc3)c3ccccc3[C@@]23C[C@@H](C(=O)OC)N(C(=O)c2cc(C)oc2C)C3=N1	n	18µM	n	n	23µM
COc1ccc(Cl)cc1NC(=O)CN(C)CC(=O)Nc1ccccc1C(F)(F)F	n	n	n	n	n
O=C(C1CC1)N1CCc2cc(Br)cc(S(=O)(=O)N3CCN(c4cccc(C(F)(F)F)c4)CC3)c21	x	8.2µM	x	x	u
COc1cccc(S(=O)(=O)NCC(=O)Nc2ccc(C(C)(C)C)cc2)c1	n	u	-60	n	u
CCCCN(CCCC)CCCNC(=O)c1cc(-c2ccc(Cl)s2)nc2ccccc12	x	15µM	x	x	13µM
COc1ccc(NC(=O)CC2SC(N3CCOCC3)=NC2=O)cc1OC (stereo not drawn)	n	n	n	n	n
CCOc1ccc(-c2cc(C(=O)NCc3ccccc3)[nH]n2)c(C)c1	n	u	n	n	u
O=C1C=C(OCCCl)CC(c2cccc(Cl)c2)O1 (stereo not drawn)	n	n	n	n	n
CCN(CC)CCCNC(=S)N1CCN(c2nc3ccccc3n2CC)CC1	n	n	n	n	n
O=C(COC(=O)c1ccc(O)cc1O)Nc1ccc2c(c1)OCCO2	n	9.2µM	n	n	9.2µM
CCC(=O)Nc1c(-c2ccc(OC)cc2)c(=O)c2ccccc2n1C	n	n	n	n	n
COc1ccc2cc3cc(C(=O)NCC4COc5ccccc5O4)oc3nc2c1 (stereo not drawn)	u	16.4µM	n	u	u
Cc1nc2ccccc2c(=O)n1NC(=O)c1c(O)c2c(n(CC(C)C)c1=O)CCCC2	20µM	21µM	n	u	u
CCCCCCn1c(=O)n2n(c1=O)C[C@]1(OC(=O)Nc3c(C)noc3C)CN(S(=O)(=O)c3ccc(C)cc3)C[C@]1(O)C2	n	21µM	n	n	u
O=C(NNC(=S)NC(=O)c1ccccc1[N+](=O)[O-])c1ccccc1[N+](=O)[O-]	n	n	n	n	n
Nc1c(NCCC2=CCCCC2)c(=O)[nH]c(=O)n1Cc1ccccc1	n	6.51µM	n	n	25.9µM
CC1(C)S[C@@H]2[C@H](NC(=O)C(C(=O)Oc3ccc4c(c3)CCC4)c3ccccc3)C(=O)N2[C@H]1C(=O)O (stereo partly drawn)	x	n	x	x	n
COc1ccc(NC(=O)CSc2nc3ccsc3c(=O)n2CCC(=O)O)c(OC)c1	n	n	n	n	n
SMILES	HT1080-NT tox	DT40 TDP1 no CPT	IL1B secr inh	HT1080 IDH1KD tx	DT40 TDP1 CPT
COc1cc(CN(C(=O)c2cccs2)C2CCS(=O)(=O)C2)cc(OC)c1OC (stereo not drawn)	n	n	n	n	n
CC(C)n1nccc1N(Cc1ccc(Br)cc1)S(=O)(=O)c1ccccc1	u	u	u	u	23.1µM
OC(CN1CCCCC1)c1ccccc1 (stereo not drawn)	x	n	x	x	n
CC(C)Cc1ccc(S(=O)(=O)N2CCN(Cc3noc(CCC(=O)N4CCCCC4)n3)CC2)cc1	x	21µM	x	x	u
COc1ccc(COc2ccc(C3C(S(=O)(=O)c4ccccc4)CON3C)cc2OC)cc1 (stereo not drawn)	n	u	n	n	n
CC1CCN(c2nc3c(c(=O)[nH]c(=O)n3C)n2Cc2ccccc2Cl)CC1	n	u	n	n	u
CC(=O)Nc1cccc(-c2ccnc3c2CC(C(=O)NCC2CC2)O3)c1 (stereo not drawn)	n	u	n	u	u
CCOC(=O)c1cc2c(=O)n3ccccc3nc2n(Cc2ccco2)c1=NC(=O)c1ccccc1OC	n	13µM	u	n	16µM
O=C(c1ccco1)N(Cc1cccnc1)c1nc2ccc(F)cc2s1	x	n	x	x	n
Cc1ccccc1C(=O)N1CCN(c2ncnc3c2cnn3-c2ccccc2)CC1	n	23µM	u	n	21µM
Cc1ccc(CCNC(=O)CCc2nc3ccccc3[nH]2)cc1	n	n	n	n	u
O=C(NCc1n[nH]c(=S)n1-c1cccc(C(F)(F)F)c1)c1ccco1	n	n	n	n	n
CCOC(=O)c1cc2c(=O)n3cccc(C)c3nc2n(Cc2ccco2)c1=NC(=O)c1ccc(C)cc1	n	n	n	n	n
Cc1nc(-c2ccc(F)cc2)c(CC(=O)N2CCN(S(=O)(=O)c3cccc(F)c3)CC2)s1	n	15µM	n	n	21µM
O=C(NC(=S)Nc1cccc(Cl)c1N1CCOCC1)c1cccs1	n	26µM	n	n	u
Cc1ccccc1-c1nc(CN2CCC(C(=O)O)CC2)c(C)o1	n	n	n	n	n
CC(C)CC(c1nnnn1Cc1ccco1)N1CCN(c2cccc(Cl)c2)CC1 (stereo not drawn)	n	16µM	n	n	u
Cc1cc(N2CCCCC2)n2ncc(-c3ccc(Cl)cc3)c2n1	n	u	n	n	13µM
COc1ccccc1-c1cc(C(F)(F)F)nc(S(=O)(=O)CCCC(=O)Nc2cc(OC)c(OC)c(OC)c2)n1	x	21µM	x	x	u
COc1ccc(C2NC(=S)NC3=C2CCCC3=C2SCCS2)cc1 (stereo not drawn)	9.2µM	2.9µM	-82	6.5µM	2.3µM
Nc1ccc(C#Cc2ccccc2)cc1	n	n	n	n	n
CCCCCN(C(=O)CCC(=O)OCc1ccc(C(C)(C)C)cc1)c1c(N)n(CCCC)c(=O)[nH]c1=O	n	u	n	u	u
Cc1nn(C(CC(=O)O)C(=O)O)c(C)c1Br (stereo not drawn)	n	n	n	n	n
CC(C)(C)C(=O)N1CCN(c2nc3ccc(Br)cc3s2)CC1	n	16.4µM	n	n	16.4µM
O=C(Nc1nc(-c2cccs2)cs1)C1=COCCO1	n	23µM	n	n	u
SMILES	HT1080-NT tox	DT40 TDP1 no CPT	IL1B secr inh	HT1080 IDH1KD tx	DT40 TDP1 CPT
CCn1ncc(Br)c1C(=O)N(C)C12CC3CC(CC(C3)C1)C2	n	u	n	n	u
CCS(=O)(=O)Nc1cc(C(=O)N[C@H]2CCCCNC2=O)c2c(c1)nc(-c1ccccc1)n2C	x	n	x	x	n
Cc1ccc(C(C)C)c(OCc2ccc(C(=O)N/N=C/c3ccc(O)cc3O)cc2)c1	6.5µM	18µM	n	2.9µM	u
Cc1nn(C)c2c1c(C(F)(F)F)cc(=O)n2CC(=O)NC(C)(C)C	x	n	x	x	n
O=C(NNc1ccc(C(F)(F)F)cc1[N+](=O)[O-])c1ccc(NS(=O)(=O)c2ccc(F)cc2)cc1	u	23µM	u	21µM	u
CCOc1cc(Cl)c(S(=O)(=O)NCCCn2ccnc2)cc1Cl	n	16µM	n	u	21µM
CN1C(=O)C(Cl)(Cl)C(=O)c2ccccc21	18µM	16µM	-91	u	15µM

From PubChem
